In PubChem BioAssay AID540275 (National Center for Advancing Translational Sciences (NCATS), 2011):
Hit rate of the full screen: of about 320,000 compounds, about 620 (0.19%) were called active. Roughly 6% stayed inconclusive and do not appear here. Cut-off read from the data, not from the text of the source: active = activation above about 80%; inconclusive = between about 30% and that limit; inactive = weaker than that. The list comes from a sample in which actives are over-represented; it also holds similar structures and randomly drawn compounds.

What follows are compounds tested against Transient receptor potential cation channel subfamily V member 1 (Homo sapiens) (UniProt Q8NER1) (assay: HTS Assay for Compounds that Act as Agonists of the Vanilloid Receptor 1). Details: TRPV1-expressing cells, Fluo-8 calcium influx, agonist mode; at 8.33 µM; hits give high values.
Transient receptor potential cation channel subfamily V member 1 (Homo sapiens), sequence (Q8NER1 whole entry, looked up): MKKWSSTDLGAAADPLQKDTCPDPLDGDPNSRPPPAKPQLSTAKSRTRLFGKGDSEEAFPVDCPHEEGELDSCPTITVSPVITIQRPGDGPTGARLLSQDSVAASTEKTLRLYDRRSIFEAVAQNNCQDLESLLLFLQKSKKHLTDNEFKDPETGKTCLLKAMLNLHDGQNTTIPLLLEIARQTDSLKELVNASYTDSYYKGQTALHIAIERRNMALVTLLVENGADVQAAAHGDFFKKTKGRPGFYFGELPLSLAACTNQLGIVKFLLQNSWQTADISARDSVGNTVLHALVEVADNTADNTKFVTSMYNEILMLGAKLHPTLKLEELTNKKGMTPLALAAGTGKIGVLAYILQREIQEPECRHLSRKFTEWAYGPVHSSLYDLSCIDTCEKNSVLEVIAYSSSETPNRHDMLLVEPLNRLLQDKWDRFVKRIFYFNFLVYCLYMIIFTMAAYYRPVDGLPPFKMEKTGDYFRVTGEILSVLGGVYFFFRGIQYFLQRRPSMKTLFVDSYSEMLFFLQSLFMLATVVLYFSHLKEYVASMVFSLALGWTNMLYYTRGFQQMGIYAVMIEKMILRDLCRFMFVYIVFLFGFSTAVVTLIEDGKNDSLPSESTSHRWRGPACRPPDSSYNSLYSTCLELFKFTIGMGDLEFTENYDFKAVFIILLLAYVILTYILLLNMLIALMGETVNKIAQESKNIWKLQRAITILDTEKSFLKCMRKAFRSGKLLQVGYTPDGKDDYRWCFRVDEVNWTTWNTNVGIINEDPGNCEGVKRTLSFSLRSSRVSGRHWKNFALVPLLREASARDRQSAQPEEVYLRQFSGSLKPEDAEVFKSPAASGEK
Excerpt: The transient receptor potential ion channel, family V, number 1, (TRPV1) is one of the most important molecular transducers of painful stimuli and a potential target for analgesic drug development. Although recent clinical trials with orthosteric antagonists have not produced a successful drug because of a hyperthermia side effect and their tendency to block thermal noxious pain, this ion channel is undeniably well placed in the pain pathway, and the idea of blocking pain signals before they enter the CNS is an excellent concept and of proven efficacy when TRPV1 agonists are used. We propose a new approach involving allosteric modulation to impose an activity-dependent constraint within the context of inflammation and tissue damage that would alter the responsiveness of the channel in a way that an orthosteric vanilloid antagonist cannot achieve. We believe that the allosteric modulator approach has not been explored for this target. The main goal of this proposal is to identify additional, new, potent allosteric modulators of TRPV1 that can be used to investigate TRPV1 function. Our recent report provides evidence of proof of concept, but the compounds are just at the edge of utility in terms of potency. […] The question of whether they can be used as analgesic agents is complex, but if suitable compounds are identified then testing for analgesic properties will be conducted. NIH Chemical Genomics Center [NCGC] NIH Molecular Libraries Probe Centers Network [MLPCN] MLPCN Grant: MH089480-1A1 Assay Submitter (PI): Michael Iadarola, National Institute of Dental and Cranofacial Research
Upon TRPV1 activation in TRPV1 cells, the channel opens and extracellular cations flow through the channel into the cytosol. A calcium binding dye (Fluo-8) becomes fluorescent when bound to calcium. This dye is pre-loaded into cells and is used as a marker for calcium influx. The amount of accumulated calcium is precisely quantified using the FDSS kinetic reader and the calcium dye. For the HTS assay, freshly prepared cells are plated at a density of 2000/well in 3 ul medium in 1536-well plates and cultured overnight at 35.5C. Cells will be loaded with 1 ul of the homogeneous calcium dye (ABD Bioquest) at room temperature for 40 to 90 minutes. Plates will be loaded into the FDSS kinetic reader and a 1 sec / cycle for 10 second baseline signal will be measured. Compound library will then be added with a pintool at 23 nl and measured kinetically for 3 minutes. This portion of the read is considered the agonist portion of the screen. Following the 3 minutes of incubation, an on board pipettor will deliver 1 ul of capsaicin for a final concentration equal to the EC20. Signal will be measured kinetically for an additional 2 minutes. This portion of the read is considered the allosteric enhancer portion of the screen. The FDSS reader has a standard filter set capable of measuring calcium bound Fluo-8 (ex=480 and em=520 nm).
Note: 0% is about no effect.

activation, active:
CC(C)(C)c1ccc(NC(=O)NCc2ccco2)cc1 89.3%
O=C(c1cc2cc(Br)cc(Br)c2oc1=O)N1CCOCC1 87.7%
CCc1ccc(/C=C2\SC(N3CCOCC3)=NC2=O)cc1 89.7%
O=C(c1cc(COc2cccc(C(F)(F)F)c2)on1)N1CCSCC1 81.1%
COc1ccc2nc(NC(=O)c3ccc(Br)s3)sc2c1 97.1%
COc1cc(/C=N/NC(=O)c2ccc(N3CCCC3=O)cc2)ccc1O 82.8%
Cc1ccc(NC(=O)c2cc3ccccc3o2)cc1 102%

activation, inactive:
Cn1cccc1-c1nc2ccccc2n1C -1.64%
Cc1ccc(NC(=O)CCCNC(=O)c2ccc(Cl)cc2)cc1S(=O)(=O)N1CCCCC1 6.66%
CCCCN(CC(=O)Nc1cccc(S(=O)(=O)N2CCCC2)c1)Cc1nc2ccccc2c(=O)[nH]1 26.8%
CCCN(CC(=O)NC(=O)NC1CCCCC1)CC(=O)Nc1cc(Cl)ccc1Cl 3.99%
CC(C)c1ccc(S(=O)(=O)N2CCN(C(C)C(=O)NC3CCCC3)CC2)cc1 (stereo not given) 10.1%
COc1ccc(S(=O)(=O)N2CCN(CC(=O)N3c4ccccc4CC3C)CC2)cc1OC (stereo not given) -0.777%
CN(C(=O)CSc1nnc(-c2ccc(C(C)(C)C)cc2)n1C)C1CCS(=O)(=O)C1 (stereo not given) 1.75%
CSCCC(NC(=O)c1ccco1)C(=O)NCCc1ccc(F)cc1 (stereo not given) 0.184%
CN(C(=O)COC(=O)Cn1cnc2c1c(=O)n(C)c(=O)n2C)C1(C#N)CCCCC1 -2.27%
O=C(Nc1ccc(C(F)(F)F)cc1)c1cccc(-n2cnnn2)c1 11.1%
O=C(CSC(=S)N1CCOCC1)c1cc(Br)cc(Br)c1O -0.207%
CCOc1ccc(CCNC(=O)COC(=O)c2c(OC)cccc2OC)cc1OCC -2.55%
CN1CCN(S(=O)(=O)c2ccc(N3CCN(c4ccccc4O)CC3)c([N+](=O)[O-])c2)CC1 4.24%
CN(C)c1ccc(/C=C/C(=O)c2ccc(C(C)(C)C)cc2)cc1[N+](=O)[O-] -0.491%
Cc1ccc2nc(-c3ccncc3)cc(C(=O)Nc3ccc4c(c3)OCCO4)c2c1 -2.26%
CC(=O)c1c(C)[nH]c(C(=O)COc2ccc3c(C)cc(=O)oc3c2)c1C -2.89%
Cc1ccsc1/C=C1\SC(N2CCOCC2)=NC1=O 16.7%
CCc1ccc(C(=O)N2CCN(S(=O)(=O)c3sc(C(=O)O)c(C)c3C(=O)O)CC2)cc1 0.16%
Cc1ccc(S(=O)(=O)NCCC(=O)NCc2ccc(Cl)cc2)cc1C 21.8%
CCCn1c(N)c(N(CCOC)C(=O)C2CCCC2)c(=O)[nH]c1=O 1.46%
O=C(CSc1ncnc2sccc12)N1CCN(C(=O)c2cccs2)CC1 0.688%
CCN(CC(=O)Nc1ccccc1C(F)(F)F)C(=O)C1CCN(C(=O)Nc2ccccc2)CC1 1.3%
COc1cccc(C(=O)Nc2nc3ccc(S(C)(=O)=O)cc3s2)c1 -1.41%
COc1ccc([C@H]2CC(=O)C=C(/C=C/c3ccc(Cl)cc3)C2)cc1 6.1%
COc1ccccc1CNS(=O)(=O)c1cc(C(=O)NCc2ccccn2)c(Cl)cc1Cl -2.79%
O=C(OCC(=O)N1CCN(C(=O)c2ccco2)CC1)c1ccc(Cl)c(Cl)c1 2.6%
CO[C@H]1[C@@H]2C=CO[C@@H](O[C@H]3O[C@@H](CO)[C@H](O)[C@@H](O)[C@@H]3O)[C@@H]2[C@@]2(CO)O[C@@H]12 -3.6%
CN(CC(=O)Nc1ccc(Cl)c(C(F)(F)F)c1)C(=O)CCC(=O)c1ccccc1 17.3%
Oc1ccc(Cl)cc1C1C=C(c2ccc3c(c2)OCO3)NC(c2c(F)cccc2Cl)N1 (stereo not given) 2.17%
O=c1c2ccccc2ccc2ccc(P(=O)(O)O)cc12 -0.0431%
Cc1ccc(S(=O)(=O)N2CC(O)C[C@H]2C(=O)OCC(=O)Nc2ccc(N3CCOCC3)cc2)cc1C (stereo not given in full) -0.193%
COc1ccccc1-c1sc2ccccc2c1-c1ccc(Br)nc1 1.98%
O=C(O)c1ccc(N/N=C/c2cn(-c3ccccc3)nc2-c2cccs2)cc1 -2.97%
Cc1ccc2c(CN3CCN(S(=O)(=O)c4ccccc4C(F)(F)F)CC3)cc(=O)oc2c1 4.46%
COc1ccc(-c2c(-c3cc(OC)cc(OC)c3)n(C)c3ccc(-c4ccn[nH]4)cc23)cc1 -1.55%
CCCCn1nc(C(=O)Nc2cccc(C(=O)NC3CC3)c2)c2ccccc2c1=O 17.8%
C/C(=N\NC(=O)c1cccc(N2CCCC2=O)c1)c1ccc(N)cc1 -0.551%
O=C(NC1CC1)c1cccc(Br)c1 -0.868%
COc1ccc(S(=O)(=O)Nc2cccc3cccnc23)c(N)c1 7.86%
CCOC(=O)c1ccc(NC(=O)c2cccnc2)cc1 -0.797%
Cc1cc(C(=O)COc2ccccc2Cl)c(C)n1C1CC1 26.9%
Cc1nonc1C1CCCN1C(=O)c1cc(COc2cccc(C(F)(F)F)c2)on1 (stereo not given) 2.83%
C=C(C)CNc1cc(S(=O)(=O)N2CCOCC2)ccc1Oc1ccccc1 -6.07%
S=C(NNC(=S)NC1CC2C=CC1C2)NC1CC2C=CC1C2 (stereo not given) 1.8%
COc1cc(C(=O)NNC(=O)CN2C(=O)NC3(CCCC3)C2=O)cc(OC)c1OC -0.801%
COc1cccc(NC(=S)NCCCN2CCOCC2)c1 -6.52%
CNS(=O)(=O)c1cccc(C(=O)OCCCC(=O)c2ccccc2)c1 4.36%
CC1Cc2ccccc2N1S(=O)(=O)c1cccc(C(=O)NCC(c2ccco2)N2CCCC2)c1 (stereo not given) 0.253%
